Out of some 360,000 compounds screened, about 16,000 (4.4%) were called active. Inconclusive results (about 9%) are left out. Many of the other results were omitted from the sample, so actives are more common in it than they were. A number with no mark means an inactive call. The call rests on the fitted dose curve; in most records, active means well fitted inhibition curve with a large enough effect; inconclusive means small, poorly fitted or top-dose-only effect; inactive means no such curve, though single readings can be large or run the other way.
What follows are compounds tested against Bromodomain adjacent to zinc finger domain protein 2B (Homo sapiens) (UniProt Q9UIF8) (assay: qHTS Assay for Inhibitors of BAZ2B). Details: AlphaScreen BAZ2B-H3K14Ac peptide displacement; series mostly up to 114 µM; activity change, negative = inhibition: at the top concentration.
Sequence of Bromodomain adjacent to zinc finger domain protein 2B (Homo sapiens) (Q9UIF8 whole entry, looked up, the tested form may be a part): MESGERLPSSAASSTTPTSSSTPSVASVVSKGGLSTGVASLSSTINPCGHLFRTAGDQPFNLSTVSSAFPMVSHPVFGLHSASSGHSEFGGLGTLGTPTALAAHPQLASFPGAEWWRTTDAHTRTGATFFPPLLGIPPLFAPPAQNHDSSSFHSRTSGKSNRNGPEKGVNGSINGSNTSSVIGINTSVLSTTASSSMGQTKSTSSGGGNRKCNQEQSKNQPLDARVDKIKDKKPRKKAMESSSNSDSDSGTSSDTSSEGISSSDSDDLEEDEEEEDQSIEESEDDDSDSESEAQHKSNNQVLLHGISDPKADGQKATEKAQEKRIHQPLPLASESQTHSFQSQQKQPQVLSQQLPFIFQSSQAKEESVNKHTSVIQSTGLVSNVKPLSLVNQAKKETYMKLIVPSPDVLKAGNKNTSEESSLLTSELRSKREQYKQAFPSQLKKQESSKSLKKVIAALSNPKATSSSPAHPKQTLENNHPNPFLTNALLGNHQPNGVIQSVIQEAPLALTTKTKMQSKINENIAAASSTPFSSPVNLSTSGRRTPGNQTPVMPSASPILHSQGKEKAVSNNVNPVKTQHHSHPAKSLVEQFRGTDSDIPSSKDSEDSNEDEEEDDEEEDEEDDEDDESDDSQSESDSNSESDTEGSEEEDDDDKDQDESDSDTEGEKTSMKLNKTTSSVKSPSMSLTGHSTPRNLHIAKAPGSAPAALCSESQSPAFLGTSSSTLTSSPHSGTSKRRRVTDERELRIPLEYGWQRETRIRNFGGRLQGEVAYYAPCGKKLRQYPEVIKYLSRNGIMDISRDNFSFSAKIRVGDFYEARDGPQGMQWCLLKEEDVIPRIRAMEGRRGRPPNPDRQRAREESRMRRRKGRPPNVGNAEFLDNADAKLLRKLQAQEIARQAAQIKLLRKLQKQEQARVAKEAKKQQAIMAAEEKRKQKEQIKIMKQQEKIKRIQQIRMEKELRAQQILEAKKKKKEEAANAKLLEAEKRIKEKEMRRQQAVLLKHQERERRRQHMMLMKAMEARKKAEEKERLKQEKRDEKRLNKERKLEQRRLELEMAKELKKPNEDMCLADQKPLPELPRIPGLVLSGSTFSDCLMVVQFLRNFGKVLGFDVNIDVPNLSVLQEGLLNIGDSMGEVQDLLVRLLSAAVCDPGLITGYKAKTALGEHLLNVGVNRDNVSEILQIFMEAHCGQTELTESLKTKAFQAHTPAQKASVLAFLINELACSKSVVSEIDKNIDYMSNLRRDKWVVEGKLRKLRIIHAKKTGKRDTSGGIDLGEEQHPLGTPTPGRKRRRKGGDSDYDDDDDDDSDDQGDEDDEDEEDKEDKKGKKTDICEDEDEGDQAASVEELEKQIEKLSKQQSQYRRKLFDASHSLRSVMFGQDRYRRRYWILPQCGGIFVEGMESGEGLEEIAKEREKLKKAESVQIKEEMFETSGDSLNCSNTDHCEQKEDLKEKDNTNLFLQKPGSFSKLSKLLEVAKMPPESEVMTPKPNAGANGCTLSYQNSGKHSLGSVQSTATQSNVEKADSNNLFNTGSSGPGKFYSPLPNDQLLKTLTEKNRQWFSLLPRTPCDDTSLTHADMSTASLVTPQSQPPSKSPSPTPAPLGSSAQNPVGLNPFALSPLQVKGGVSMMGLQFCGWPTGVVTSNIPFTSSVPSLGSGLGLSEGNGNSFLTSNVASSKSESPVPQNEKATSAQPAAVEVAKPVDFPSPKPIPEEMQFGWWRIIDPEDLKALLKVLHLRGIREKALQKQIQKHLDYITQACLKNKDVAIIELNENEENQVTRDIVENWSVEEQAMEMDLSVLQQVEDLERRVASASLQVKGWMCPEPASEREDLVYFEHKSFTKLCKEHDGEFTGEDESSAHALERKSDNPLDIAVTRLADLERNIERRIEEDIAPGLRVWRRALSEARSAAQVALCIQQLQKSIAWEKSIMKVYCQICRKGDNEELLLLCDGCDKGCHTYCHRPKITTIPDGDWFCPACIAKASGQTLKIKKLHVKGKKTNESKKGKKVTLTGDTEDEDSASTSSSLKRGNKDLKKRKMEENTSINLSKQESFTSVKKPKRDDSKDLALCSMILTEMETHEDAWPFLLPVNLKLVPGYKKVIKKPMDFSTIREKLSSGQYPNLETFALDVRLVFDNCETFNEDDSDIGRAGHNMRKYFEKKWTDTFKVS
From the text: BAZ2B (bromodomain adjacent to zinc finger domain, 2B) belongs to a family of ubiquitously expressed bromodomain containing proteins, which biological function has not yet been elucidated. […] The interaction of BAZ2B with ISWI mediated by the BAZ1 motif has recently been described. […] The protocol is based on the AlphaScreen (PerkinElmer) displacement assay developed by NCGC [5], but uses the peptide ligand Biot-H3K14Ac, a high affinity binding partner for BAZ2B, in an AlphaScreen format. Although AlphaScreen has significant advantages with its utility in a variety of epigenetic target assays, the primary screening data provided in this deposition should be used with caution due to the prevalence of screening artifacts. The top compound concentration tested was 110uM in this assay, which increases number of actives and potential artifacts. An AlphaScreen counterscreen is highly recommended to be run against any putative actives to eliminate non-specific artifacts. Alternatively, one can use other AlphaScreen assays in PubChem to filter out promiscuous hits. Eberharter, A. et al. ACF1 improves the effectiveness of nucleosome mobilization by ISWI through PHD-histone contacts. The EMBO journal 23, 4029-4039. 2004. PMID: 15457208 [2] Jones, M.H. et al. A novel family of bromodomain genes. Genomics 63, 40-45. 2000. PMID: 10662543 [3] Yasgar, et al. Compound Management for Quantitative High-Throughput Screening. JALA. 2008 Apr;13(2):79-89. PMID: 18496600 [4] Inglese, et al. Quantitative high-throughput screening: a titration-based approach that efficiently identifies biological activities in large chemical libraries. Proc Natl Acad Sci. 1;103(31):11473-8. 2006. PMID: 16864780 [5] Quinn et al. A chemiluminescence-based method for identification of histone lysine methyltransferase inhibitors. Mol Biosyst 6(5): 782-8. 2010. PMID: 20567762 [6] Baell,Holloway. New substructure filters for removal of pan assay interference compounds (PAINS) from screening libraries and for their exclusion in bioassays. J Med Chem. 53(7):2719-40. 2010. PMID: 20131845 NIH Molecular Libraries Probe Production Network [MLPCN] NIH Chemical Genomics Center [NCGC] Structural Genomics Consortium (SGC) NIH Grant: 5U54 MH084681-02
To each well of a 1,536w plate, 2ul of BAZ2B protein (final 50nM) and 1ul biotinylated histone peptide acetylated at Lys14 [b-H3(5-23)K14Ac] (final 50nM) were added in 1x PBS buffer, pH 7.4, containing 0.01% Tween-20, using a nanoliter dispenser. Formation of a protein-peptide complex proceeded at room temperature for 30 min. A Kalypsys pin-tool was employed to transfer 23 nL of library compound solution in DMSO to each well. Following a 30 min incubation of the protein-peptide complex with compounds at room temperature, a mixture of 40 ug/mL each streptavidin-coated donor and nickel chelate acceptor AlphaScreen beads (final 10 ug/mL) were added in a 1ul dispense for a final volume of 4ul. A brief centrifugation followed (1000rpm, 1 min) and were then incubated protected from the light for 20 min at room temperature. Plates were read on an EnVision multilabel plate reader using the 1,536 plate HTS AlphaScreen aperture (excitation time 80 ms, measurement time 240 ms).
Further: nearly all actives have a fitted effect of over 60% in size.
On the % scale 0 is the no-effect control and ±100 the full control effect; potency means the concentration at half of the fitted maximal effect.

Structure (SMILES)	activity change, negative = inhibition [%]	Potency
CSc1ncc(C(=O)NCc2ccccc2Cl)c(C(F)(F)F)n1	12.8	
O=C(CN1C(=O)CCC1=O)Nc1ccc(S(=O)(=O)N2CCOCC2)cc1	-5.81	
Cc1ccc(CCNC(=O)c2ccc(CS(=O)(=O)Cc3cccc(C)c3)o2)cc1	7.63	
CCN(CC)c1cc(NC2CCCCC2)c2c3c(onc13)-c1ccccc1C2=O		3.55 µM (active)
O=C(NCCCO)C(=O)Nc1c2c(nn1-c1ccc(F)cc1)CSC2	-16.6	
C/C(=C\C(=O)c1ccccc1)Nc1cccc(O)c1		50.1 µM (active)
COc1cc2c(=O)c(S(=O)(=O)c3ccc(C(C)C)cc3)cn(Cc3ccccc3C)c2cc1OC	-17.5	
O=C(CN1C(=O)S/C(=C\c2ccccc2Cl)C1=O)NC1C=CS(=O)(=O)C1 (centres undefined)	-14.2	
CCOc1ccc(C(=O)c2cn(Cc3ccccc3OC)c3ccc(F)cc3c2=O)cc1	-19.9	
CCOc1ccc(Nc2c(S(=O)(=O)c3ccccc3)cnc3ccccc23)cc1	-29.1	
COc1cc(/C=C/C2=CC(C)(C)NC(=S)N2)cc(OC)c1OC	-25.7	
CCOC(=O)Nc1ccc2c(c1)N(C(=O)CN1CCN3CCCC3C1)c1ccccc1CC2 (centres undefined)		70.8 µM (active)
CCCCc1nc2ccccc2c(=O)n1NC(=O)c1c(O)c2cccc3c2n(c1=O)CC3	23.1	
CCOc1ccc(Nc2nc3c(S(=O)(=O)c4cccc(Cl)c4)nnn3c3ccsc23)cc1	-13	
CCCN1CN=C(NS(=O)(=O)c2ccc(NC(C)=O)cc2)NC1	-14	
NC(=O)C1=C[C@H](c2csc3ccccc23)C[C@H](OCc2ccc(CO)cc2)O1	-1.46	
CCOC(=O)c1cc(-c2ccc(OC)c(S(=O)(=O)Nc3ccc(OC)cc3OC)c2)on1	-17.2	
Oc1ccccc1N1CCN(C(=S)NCc2ccccc2)CC1	-22.6	
COC(=O)c1cc(NC(=O)c2cnc(SC)nc2-c2ccccc2)cc(C(=O)OC)c1	2.05	
Cc1cc([N+](=O)[O-])ccc1NC1CCCC1	-0.979	
Cc1ccc2sc(N(Cc3cccnc3)C(=O)C3COc4ccccc4O3)nc2c1C (centres undefined)	-2.8	
COc1ccccc1/C=C/C=N/NC(=O)CN1CCN(Cc2ccccc2)CC1	-13.5	
COc1cccc(NC(=O)CN2C(=O)c3ccccc3Sc3ncccc32)c1	-15.8	
COc1cc(CNC(=O)c2cc3n(n2)CCCN(Cc2cccc(F)c2)C3=O)cc(OC)c1OC	-4.51	
Cc1ccc(N(CC(=O)NCC(C)c2ccccc2)S(=O)(=O)N(C)C)cc1 (centres undefined)	3.62	

Structure (SMILES)	activity change, negative = inhibition [%]	Potency
Cc1cc2c(cc3c(SCc4cccc(Cl)c4)nnc(C)n32)o1		25.1 µM (active)
COc1ccc(OC)c(-c2csc(-c3c(N)c(C(=O)c4ccccc4)n4ccccc34)n2)c1	-0.518	
O=C(Nc1ccc(Br)cc1)c1cc2nc(-c3ccccc3)cc(-c3ccccc3)n2n1	22.8	
COc1ccccc1C(c1nnnn1CC1CCCO1)N1CCN(c2ccccc2)CC1 (centres undefined)		56.2 µM (active)
Cc1ccc(NC(=O)Cc2ccc(NC(=O)N3CCCCc4ccccc43)cc2)cc1	-19.7	
CCOc1ccc(-c2nonc2NC(=O)c2oc3ccc(C)cc3c2C)cc1OCC	1.66	
CC(=O)Nc1cccc(Oc2cc(C#N)c(C#N)cc2N2CCOCC2)c1	6.72	
COc1ccc(CC(=O)N/N=C/c2cc([N+](=O)[O-])cc(Br)c2O)cc1	-17.4	
COc1ccccc1-c1nnc(SCC(N)=O)o1	-1.92	
C[n+]1ccc(/C=C/c2c[nH]c3ccccc23)cc1		44.7 µM (active)
CC(C)CCN(C(=O)Nc1ccc(Cl)c(Cl)c1)C(C)c1cccs1 (centres undefined)	72	
CCCOc1ccc(/C(O)=C2/C(=O)C(=O)N(CCN(C)C)C2c2ccc(OC)c(OC)c2)cc1 (centres undefined)		79.4 µM (active)
CCc1ccc(NC(=O)c2sc3nc4c(cc3c2N)CN(CC)CC4)cc1		35.5 µM (active)
COc1ccc(NC(=O)N2CCC(Cc3ccccc3)CC2)cc1	-12.4	
CCOCCCNc1nc(-c2ccccc2)nc2ccccc12	6.2	
Cc1ccc(-c2nn3c(=O)cc(CN4CCN(C(=O)Nc5cccc(C(F)(F)F)c5)CC4)nc3s2)cc1	-22.9	
Cc1ccc(-c2nnc(Nc3ccc(OCC(N)=O)cc3)c3ccccc23)cc1S(=O)(=O)NCC1CCCO1 (centres undefined)	-14.3	
COc1cc(/C=C2/C(=O)NN(c3cccc(Cl)c3)C2=O)cc(Br)c1O		39.8 µM (active)
Cc1ccc(-c2nnc(Nc3cccc(Br)c3)c3ccccc23)cc1S(=O)(=O)NCC1CCCO1 (centres undefined)	-2.37	
Cc1nn(C)c2c1c(C(F)(F)F)cc(=O)n2C(C)C(=O)NCc1ccc(Cl)cc1 (centres undefined)	-3.38	
COC(=O)c1ccc(NC(=O)CSc2n[nH]c(-c3ccccc3)n2)cc1	5.97	
COc1ccnc(Oc2ccccc2)c1-c1ncn[nH]1	1.04	
O=C(Nc1nnc(C2CC(=O)N(c3ccc(Cl)cc3)C2)s1)c1ccco1 (centres undefined)	-5.6	
COc1ccc(C2C(C(C)=O)=C(O)C(=O)N2Cc2cccnc2)cc1 (centres undefined)	-37.3	
